Compound activity deposited in PubChem by National Center for Advancing Translational Sciences (NCATS).
Only some compounds are listed: those with a hit (about 1.4% of all), similar ones and a draw of the others.
AmpC no deterg = qHTS Inhibitors of AmpC Beta-Lactamase (assay without detergent). P00811. AID 485341, 2010. Potency, µM (top dose mostly 57.1 µM), most hits filed as inhibitors. AmpC nitrocefin hydrolysis, absorbance 480 nm, 0.0001% Triton. 330,000 tested, 0.52% active; also: nearly all actives have a fitted effect of over 20% in size
Target sequence (P00811 whole entry, looked up): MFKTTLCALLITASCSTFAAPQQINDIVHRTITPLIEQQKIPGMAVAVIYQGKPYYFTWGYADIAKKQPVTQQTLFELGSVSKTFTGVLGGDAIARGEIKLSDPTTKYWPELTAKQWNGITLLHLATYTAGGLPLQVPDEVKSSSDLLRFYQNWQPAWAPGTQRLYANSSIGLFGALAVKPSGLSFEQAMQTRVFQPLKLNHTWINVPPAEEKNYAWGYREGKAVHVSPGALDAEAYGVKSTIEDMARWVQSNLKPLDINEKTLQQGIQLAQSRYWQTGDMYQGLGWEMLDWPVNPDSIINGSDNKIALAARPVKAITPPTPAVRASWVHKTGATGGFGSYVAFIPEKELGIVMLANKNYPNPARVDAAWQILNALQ
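AmpC (5.3 nM in the dispensed reagent) in 20 mM phosphate pH 7.0 with 0.01% (detergent screen) or 0.0001% Triton X-100 was preincubated with compounds for 15 min at room temperature. Nitrocefin was then added from an 800 uM solution, and hydrolysis was followed at 480 nm.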
Giardia FBPA inh = qHTS Assay for Inhibitors of Fructose-1,6-bisphosphate Aldolase from Giardia Lamblia. Potency, µM (series often up to 59.6 µM), usual class: inhibitors. A8B2U2. 290,000 tested, 0.71% active. purified Giardia FBPA. AID 2451, 2010; also: nearly all actives have a fitted effect of over 55% in size
Target sequence (A8B2U2 whole entry, looked up): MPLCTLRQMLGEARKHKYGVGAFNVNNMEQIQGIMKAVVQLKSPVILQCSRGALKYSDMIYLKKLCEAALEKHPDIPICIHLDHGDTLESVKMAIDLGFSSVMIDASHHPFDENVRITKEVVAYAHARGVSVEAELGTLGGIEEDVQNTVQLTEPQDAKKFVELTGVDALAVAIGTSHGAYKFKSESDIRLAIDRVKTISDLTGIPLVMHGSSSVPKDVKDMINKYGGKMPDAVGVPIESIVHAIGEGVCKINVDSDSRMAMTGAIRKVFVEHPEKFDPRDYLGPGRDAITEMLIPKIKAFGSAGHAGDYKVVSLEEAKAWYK
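Giardia FBPA (40 nM reagent) was preincubated 10 min at RT with compound (up to 57.5 uM final), then substrate plus GAPDH/TPI/NAD/arsenate coupling system with diaphorase/resazurin was added; resorufin fluorescence (525/598 nm) was read after 20 min.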
SARS PLpro yeast = qHTS of Yeast-based Assay for SARS-CoV PLP | S. cerevisiae expressing SARS-CoV PLpro, growth rescue | 330,000 tested, 0.19% active | Potency, µM (doses to about 32.9 µM), usual class: activators; calls by dose curve; also: nearly all actives have a fitted effect of over 55% in size
AmpC inh detg = qHTS Inhibitors of AmpC Beta-Lactamase (assay with detergent) | AmpC hydrolysis of nitrocefin, absorbance 480 nm, 0.01% Triton | Potency, µM (doses to about 114 µM), most hits filed as inhibitors | 370,000 tested, 0.041% active | AID 485294, 2010; also: nearly all actives have a fitted effect of over 25% in size
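AmpC (5.3 nM in the dispensed reagent) in 20 mM phosphate pH 7.0 with 0.01% (detergent screen) or 0.0001% Triton X-100 was preincubated with compounds for 15 min at room temperature. Nitrocefin was then added from an 800 uM solution, and hydrolysis was followed at 480 nm.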
NS1 function inh = qHTS Assay for Inhibitors of Influenza NS1 Protein Function. Potency, µM (titrated, usually from 46.1 µM). 270,000 tested, 0.4% active. AID 2326, 2010; calls by dose curve; also: actives are rising curves; nearly all actives have a fitted effect of over 50% in size
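S. cerevisiae expressing influenza A NS1, grown in glucose, washed, then diluted 1:100 into pH 6.0 -URA galactose medium with 23 nl compound. Growth recovery read as OD600; NS1-free strain serves as control.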
NS1 inh valid = Assay for Inhibitors of Influenza NS1 Protein Function: Hit Validation; influenza NS1 function cell assay, 15-point titration; AID 492980, 2010; 1,400 tested, under 10 active; activity change, negative = inhibition, % at 32.9 µM; shares compounds with NS1 function inh; calls by dose curve
PR8 titer = Assay for Inhibitors of Influenza NS1 Protein Function: Influenza virus replication assay in MDCK cells infected with virus A/PR/8/34 | MDCK infected influenza A/PR/8/34, virus titer TCID50; stronger effect = lower value | 95 tested, 30% active | virus titer (log TCID50), log10 TCID50 at 5 µM | shares compounds with NS1 function inh; call rule not given here
Of the large screens only hits and unclear results are named; the others gave an inactive call (follow-up assays come after a bar, where shown). Unless noted, calls follow the shape of the dose curve; as a rule, active = well fitted curve in the direction sought with a large enough effect; inconclusive = small, poorly fitted or top-dose-only effect, or another doubt; inactive = no such curve, though single readings can be large; an effect the other way counts as inactive or inconclusive.

CCC(CC)C(=O)c1c[nH]c(C(=O)NN)c1	AmpC inh detg inconclusive (no result: NS1 function inh)
CC(=O)c1ccc2c(c1)C1C(Cl)C(Sc3ccccc3[N+](=O)[O-])CC1C(c1ccccc1[N+](=O)[O-])N2 (stereo not given)	AmpC no deterg inconclusive, Giardia FBPA inh inconclusive, NS1 function inh 2µM | NS1 inh valid inactive
CNc1ccc(Br)cc(C(=O)/C=C/c2cccc(OC)c2OC)c1=O	Giardia FBPA inh inconclusive
C/C(=N\Nc1ccccc1)c1c(O)n(-c2ccccc2)c(=O)[nH]c1=O	none
COC(=O)C1=C(C)OC(N)=C(C#N)C1c1c(C)nn(-c2ccccc2)c1Cl (stereo not given)	none
NC(=O)C1CCN(C(=O)C23CC4CC(CC(C4)C2)C3)CC1	AmpC inh detg inconclusive, NS1 function inh inconclusive | NS1 inh valid inactive
Cc1ccc(C(C)C)c(OCc2ccc(C(=O)N/N=C/c3ccc(O)c(O)c3)cc2)c1	Giardia FBPA inh inconclusive, NS1 function inh 12.6µM | NS1 inh valid inactive
CCOc1cc2[nH]c(=O)n(CC3CCC(C(=O)NCCCOC)CC3)c(=O)c2cc1OCC (stereo not given)	NS1 function inh 8.9µM | NS1 inh valid inactive
O=C(C1=NN(c2ccccc2)C2C(=O)N(c3ccccc3Cl)C(=O)C12)c1ccccc1 (stereo not given)	NS1 function inh 5.6µM | NS1 inh valid inactive | PR8 titer inactive
O=C(C1=NN(c2ccccc2)C2C(=O)N(c3ccccc3)C(=O)C12)c1ccccc1 (stereo not given)	NS1 function inh inconclusive
CC(Oc1ccc(-c2ccccc2)c(F)c1)c1ccn(S(=O)(=O)c2ccc(F)cc2)n1 (stereo not given)	none
Clc1cccc(-n2ncc3c(N4CCCCC4)ncnc32)c1	none (no result: AmpC no deterg, Giardia FBPA inh, SARS PLpro yeast, NS1 function inh)
Cc1nnsc1SCCNC(=O)c1ccc(F)cc1	AmpC no deterg inconclusive
O=C(/C=C\NCC(=O)c1ccccc1)c1ccc2ccccc2c1	none
Cc1ccc(CCC(=O)NCc2ccccc2)o1	NS1 function inh 5µM | NS1 inh valid inactive
CCN(CC)S(=O)(=O)c1ccc(N2CCCC2)c(NC(=O)c2ccncc2)c1	none
O=c1cc(N2CCc3ccccc32)[nH]c(=O)n1-c1ccc(Br)cc1	AmpC no deterg inconclusive, Giardia FBPA inh inconclusive, AmpC inh detg inconclusive, NS1 function inh 6.3µM | NS1 inh valid inactive
CCCCn1c(N)c(N(CC(C)C)C(=O)C2CC(=O)N(c3ccc(CC)cc3)C2)c(=O)[nH]c1=O (stereo not given)	none (no result: Giardia FBPA inh, NS1 function inh)
CC(=O)/C(N=Nc1cc2c(c([N+](=O)[O-])c1C)C(C)(C)CC2(C)C)=C(\C)O	none
CC(NC(=O)C1CCN(C(=O)Nc2ccccc2)CC1)c1ccc(Cl)cc1 (stereo not given)	AmpC inh detg inconclusive (no result: Giardia FBPA inh, NS1 function inh)
CC(C)(C)NC(=O)CN(C(=O)c1snc(C(=O)NC2CCCCC2)c1N)c1ccccc1F	NS1 function inh 3.2µM | NS1 inh valid inactive
O=C(NC1CCCc2ccccc21)c1cccc(S(=O)(=O)N2CCN(c3ccccc3)CC2)c1 (stereo not given)	SARS PLpro yeast inconclusive, NS1 function inh 11.2µM | NS1 inh valid inactive
CCOc1ccc(-c2cn(-c3ccccc3OC)c(=S)[nH]2)cc1	NS1 function inh inconclusive | NS1 inh valid inactive
O=c1cc(N2CCN(c3ccccc3)CC2)[nH]c(=O)n1-c1ccccc1Cl	AmpC inh detg inconclusive
CC1(C)S[C@H]2[C@@H](NC(=O)C(N)c3ccccc3)C(=O)N2[C@H]1C(=O)O (stereo not given in full)	none (no result: AmpC no deterg, SARS PLpro yeast, AmpC inh detg, NS1 function inh)
Cc1cc(OCC(=O)Nc2cc(-c3nn4c(C)nnc4s3)ccc2C)ccc1Cl	none
Cc1c(N=CC=Nc2c(C)n(C)n(-c3ccccc3)c2=O)c(=O)n(-c2ccccc2)n1C	NS1 function inh inconclusive
O=C(c1cc(-c2ccc3c(c2)OCO3)on1)N1CCOCC1	none
C/C(=N\Nc1ccccc1)c1c(O)n(Cc2ccccc2)c(=O)[nH]c1=O	NS1 function inh 10µM | NS1 inh valid inactive
C/C(CC(=O)Nc1ccc(Cl)cc1Cl)=N\NC(N)=S	NS1 function inh inconclusive
CCN(CC)c1ccc(C=C(c2nnnn2-c2ccccc2)c2nnnn2-c2ccccc2)cc1	AmpC no deterg inconclusive, NS1 function inh 7.9µM | NS1 inh valid inactive
Cc1nc(-c2noc(-c3ccccc3Cl)n2)c(C(F)(F)F)o1	none
CCNc1nc(NCC)n2c(SCC(=O)Nc3c(C)cccc3C)nnc2n1	none (no result: Giardia FBPA inh, NS1 function inh)
Cc1ccc(-n2nc(C)c3c2OC(N)=C(C#N)C3c2ccoc2)cc1 (stereo not given)	NS1 function inh 2.5µM | NS1 inh valid inactive
COC(=O)C1=C(C)OC(N)=C(C#N)C1c1c(C)nn(C)c1C (stereo not given)	NS1 function inh 2.24µM | NS1 inh valid inactive
CCc1ccc(/C=C2\Oc3ccc(C(=O)OC)cc3C2=O)cc1	none
O=C1Nc2cc(S(=O)(=O)N3CCCC3)ccc2N2CCCC12 (stereo not given)	NS1 function inh 12.6µM | NS1 inh valid inactive
CN(CC(=O)Nc1cccc2ccccc12)C(=O)c1cccc(S(=O)(=O)N(C)C)c1	NS1 function inh inconclusive | NS1 inh valid inactive
CCOC(=O)N1CCN(C(=O)CS(=O)(=O)c2cn(Cc3ccc(Cl)cc3)c3ccccc23)CC1	AmpC no deterg inconclusive, AmpC inh detg inconclusive
CCOC(=O)c1c(C)[nH]c(C(=O)/C(C#N)=C/c2ccc(OCC)cc2)c1C	NS1 function inh 4µM | NS1 inh valid inactive
CN1CCN(Cc2cccc3ncccc23)CC1CCO (stereo not given)	none
O=C(O)c1cccc(CN2C(=O)CSC2=O)c1	NS1 function inh 22µM | NS1 inh valid inactive
CCCOC(=O)Nc1ccc(S(=O)(=O)Nn2cnnc2)cc1	none
CCOC(=O)c1cccc(NC(=O)CCc2ccccc2)c1	none
CC(C)CCNC(=O)NC(=O)CSc1nnc2ccccn12	NS1 function inh 4.47µM | NS1 inh valid inactive
